Assay outcomes from PubChem.
Shown are actives, neighbours in structure and some others; about 3.7% of the full set was active somewhere.
ATXN viability: Viability Counterscreen for Primary qHTS for Inhibitors of ATXN expression. S2 cells (HEK-293 line with an ATXN2-luciferase reporter) viability, CellTiter-Fluor protease fluorescence, 24 h. 400,000 compounds, 0.49% hits. AID 651635, 2014. Potency, µM (titrated, usually from 56.7 µM), hits mostly cytotoxic; also: nearly all actives have a fitted effect of over 40% in size
GLP1R inv ag: qHTS of GLP-1 Receptor Inverse Agonists (Inhibition Mode). 410,000 compounds, 1.6% hits. Glucagon-like peptide 1 receptor (Homo sapiens), P43220. HEK293 GLP-1R CRE-luciferase, luminescence, 24 h; GLP-1R form is constitutively active. Potency, µM (series often up to 38.3 µM), usual class: inhibitors. AID 624417, 2012; also: nearly all actives have a fitted effect of over 55% in size
Target sequence (P43220 whole entry, looked up): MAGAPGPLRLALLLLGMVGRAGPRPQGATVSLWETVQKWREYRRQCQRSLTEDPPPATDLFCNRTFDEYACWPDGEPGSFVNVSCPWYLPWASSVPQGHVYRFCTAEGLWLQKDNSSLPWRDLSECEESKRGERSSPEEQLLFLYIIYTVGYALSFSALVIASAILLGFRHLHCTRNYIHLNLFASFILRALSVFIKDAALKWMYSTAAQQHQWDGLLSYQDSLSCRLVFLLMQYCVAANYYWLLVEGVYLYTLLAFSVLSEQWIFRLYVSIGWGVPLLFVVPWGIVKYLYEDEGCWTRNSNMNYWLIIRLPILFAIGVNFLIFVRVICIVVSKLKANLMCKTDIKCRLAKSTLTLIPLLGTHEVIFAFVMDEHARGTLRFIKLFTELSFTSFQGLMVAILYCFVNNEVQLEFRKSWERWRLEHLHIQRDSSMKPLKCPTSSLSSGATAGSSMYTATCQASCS
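Luminescence readout: a drop in cAMP-driven luciferase signal flags inverse agonism at a constitutively active GLP-1R stably expressed in HEK293. Compound exposure lasted 24 hr at 37 deg C, 5% CO2.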
TGFb inhibitor: qHTS for Inhibitors of TGF-b; HepG2 CAGA-GFP TGF-b/SMAD3 reporter, GFP fluorescence, 18 h; TGF-beta stimulated, 500 pg/mL final; 410,000 compounds, 1.2% hits; Potency, µM (doses to about 46.1 µM), most hits filed as inhibitors; also: nearly all actives have a fitted effect of over 65% in size
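Smad-responsive CAGA-GFP expression was quantified in HEPG2 cells exposed to compounds and 500 pg/mL final TGF-beta for 18 h at 37 degrees C; unstimulated wells defined full inhibition.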
ATXN2 expr inh: Primary qHTS for Inhibitors of ATXN expression; HEK-293 ATXN2-luciferase reporter, luminescence, 24 h; Potency, µM (highest dose often 57 µM), actives largely listed as inhibitors; 360,000 compounds, 0.72% hits; also: nearly all actives have a fitted effect of over 55% in size
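ATXN2-luciferase reporter cells (luciferase flanked by upstream and downstream ATXN2 gene portions) were treated 24 h at 37 °C with compounds at up to 57 uM. SteadyGlo luminescence gave expression; GF-AFC fluorescence gave viability.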
GLP1R ag: qHTS of GLP-1 Receptor Agonists. Glucagon-like peptide 1 receptor (Homo sapiens), P43220. 380,000 compounds, 0.007% hits. HEK293 GLP-1R CRE-luciferase, luminescence, 4-6 h; cells express a hypersensitive GLP-1R form. Potency, µM (series often up to 45.6 µM), most hits filed as activators. AID 624172, 2012
HepG2 viability: qHTS for Inhibitors of TGF-b: Cytotox Counterscreen. HepG2 CAGA-GFP viability, ATP luminescence, 18 h. Potency, µM (series often up to 46.1 µM), hits mostly cytotoxic. 410,000 compounds, 0.76% hits. AID 588856, 2011
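HepG2 CAGA-GFP cells (1000/well, DMEM with 1% FBS) received compound, then TGF-beta at 500 pg/mL final, and were incubated 18 hours at 37 degrees C. Viability was read by CellTiter-Glo luminescence. Media-only wells were set as complete cell-killing and DMSO as no toxicity.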
Numbers stand for hits; - = inactive; ? = inconclusive; . = not tested or not shown; ! = a repeat was not active. Calls follow the shape of the dose curve; as a rule, active = well fitted curve in the direction sought with a large enough effect; inconclusive = small, poorly fitted or top-dose-only effect, or another doubt; inactive = no such curve, though single readings can be large; an effect the other way counts as inactive or inconclusive.

SMILES	ATXN viability	GLP1R inv ag	TGFb inhibitor	ATXN2 expr inh	GLP1R ag	HepG2 viability
CN(C)c1ccc(N=Nc2ccccc2C(=O)O)cc1	.	.	-	.	.	-
OC(COc1ccc(CNCCc2ccc(C(F)(F)F)cc2)cc1)CN1CCCCC1 (stereo not given)	?	2.2µM	?	?	-	-
Cc1ccc(CN(C(=O)COc2ccccc2Cl)c2ccccn2)o1	-	-	-	-	.	-
O=C(CCNC(=O)c1ccc(Cl)cc1)Nc1cccc(S(=O)(=O)N2CCCCCC2)c1	-	12.6µM	-	-	-	-
C/C(=N\NC(=O)c1c[nH]c2ccccc12)c1ccccn1	.	?	-	?	-	-
Cc1ccc(S(=O)(=O)N2CCN(C(=O)CSC(=S)N3CCCC3)CC2)c(C)c1	?	?	11µM	?	-	10µM
COc1ccc(NC(=O)C(=O)NCCC2CCCCN2S(=O)(=O)c2ccc(F)cc2)cc1 (stereo not given)	-	?	-	2.51µM	-	-
CC1(C(=O)Nc2ccc3nc[nH]c3c2)CCN1C(=O)c1ccccc1CCc1ccccc1 (stereo not given)	-	-	-	-	-	-
C[n+]1ccc(/C=C/c2ccc(F)cc2)c2ccccc21	.	.	-	.	.	-
O=C(Nc1ccccc1Sc1ccccc1)c1ccccc1	-	11µM	-	-	-	-
Oc1cc(NCCN2CCOCC2)cc2cccnc12	?	.	?	32µM	-	-
CSc1nnc(CNC(=O)c2cccc3ccccc23)n1-c1ccccc1C	-	.	.	.	.	.
Cn1c2c(c(=O)n(C)c1=O)C(C(F)(F)F)(C(F)(F)F)N=C(c1ccc(Cl)cc1)N2	?	?	1.8µM	?	-	-
COC(=O)c1c(OCc2cccnc2)cc(=O)n2c1CCN(C(=O)c1cccc(N(C)C)c1)CC2	-	.	.	.	.	.
COC(=O)C[C@H]1c2cc(F)ccc2S(=O)(=O)N1C1CC1	.	.	-	.	.	-
COc1cc2c(cc1OC)C(c1ccc(-c3ccccc3Cl)o1)=NCC2	.	?	?	35.5µM	-	-
COC(=O)C1=C(C)NC(C)=C(C(=O)OCC(C)C)C1c1ccccc1[N+](=O)[O-] (stereo not given)	?	?	18µM	?	-	-
Cn1c(-n2cccc2)c(-c2c(-c3ccc(F)cc3)[nH]c3c2c(=O)n(C)c(=O)n3C)c(=O)n(C)c1=O	.	-	-	.	.	-
O=C(Cc1ccccc1)Nc1ccccc1Sc1ccccc1	-	11µM	-	-	-	-
COC(=O)[C@@H]1CCCN1Cc1ccc2c(c1)CN(Cc1ccc3c(c1)CCCN3C)CCO2	-	.	.	.	.	.
O=C1C2=C(Nc3ccccc3SC2c2ccco2)c2ccccc21 (stereo not given)	?	?	-	-	-	-
CCN1CCN(c2cc(N3CCN(C(=O)c4ccco4)CC3)c3c4c(onc24)-c2ccccc2C3=O)CC1	?	?	-	-	-	25.1µM
O=C(CSc1nnc2c3ccccc3c3ccccc3c2n1)Nc1ccccc1F	14µM	-	-	?	-	-
O=C(OCc1cccc(Cl)c1)c1cc([N+](=O)[O-])ccc1N1CCOCC1	?	?	-	-	?	-
COc1ccc2c(Oc3ccc(NC(=O)c4c(C)n(CC(C)(C)O)n(-c5ccccc5)c4=O)nc3)ccnc2c1	.	.	.	-	.	.
SMILES	ATXN viability	GLP1R inv ag	TGFb inhibitor	ATXN2 expr inh	GLP1R ag	HepG2 viability
COc1cc(C=C2CN(C)C(=O)C2=O)ccc1O	28.2µM	-	-	.	-	-
COc1ccc(/C=C/C(=O)NCC2Cc3cccc(-c4nc(C)cnc4C)c3O2)cc1OC (stereo not given)	-	.	.	.	.	.
COc1cc(=O)n2c(c1C(=O)NCc1ccco1)CCN(C(=O)c1c(F)ccc(F)c1F)CC2	-	.	.	.	.	.
COc1ccc(-n2c(=O)c3c4c(sc3n(Cc3ccc(C(C)(C)C)cc3)c2=O)CCC4)c(OC)c1	-	6.3µM	-	-	.	-
Cc1ccc(Nc2cc(C)c3ccc(O)cc3n2)cc1C	-	?	?	.	-	10µM
CC(=O)Nc1ccc(NC(=O)c2ncoc2-c2ccco2)cc1	-	-	-	-	.	-
COc1ccc(OC)c(Nc2c3c(nc4ccccc24)CCC3)c1	?	?	11µM!	-	?	-
COc1ccccc1NC1=C(NC(C)=O)C(=O)c2ccccc2C1=O	-	-	14µM	-	-	-
FC(F)(F)c1cc(Cc2nc3ccccc3n2C(CCc2ccccc2)c2nc3ccccc3[nH]2)cc(C(F)(F)F)c1 (stereo not given)	.	-	.	.	.	.
Cc1cc(C)cc(NC(=S)N2CCN(c3ncc(C(F)(F)F)cc3Cl)CC2)c1	-	-	-	-	-	-
Cc1ccc(Nc2cc(C)nc3nc(C)nn23)cc1	-	-	-	-	-	-
COc1ccc(CNC(=O)C(c2ccncc2)N(C(=O)Cc2cccs2)c2ccccc2)cc1 (stereo not given)	-	-	-	-	-	-
Clc1ccc(-c2cc(CN3CCCCC3)no2)cc1Cl	-	10µM	-	-	-	-
Cc1cc(=O)[nH]c(N=N/C(=N/Nc2ccccc2C)c2ccccc2)n1	?	?	-	2.5µM	-	-
CCN(CC(=O)Nc1cccc(S(=O)(=O)N(C)c2ccccc2)c1)Cc1cccs1	-	?	?	-	-	-
Cc1onc(-c2ccccc2Cl)c1C(=O)NCc1cccnc1	-	-	-	-	-	-
CCC(O)c1cnc(OCc2ccccc2)nc1OCc1ccccc1 (stereo not given)	-	10µM	?	.	-	14µM
NC(=O)c1ncn([C@@H]2O[C@H](CO)[C@@H](O)[C@@H]2O)c1O	.	.	.	-	.	.
Cc1nn(CC(=O)N2c3ccccc3NC(=O)C2(C)C)c(C)c1[N+](=O)[O-]	-	-	?	.	-	-
COc1cc(OC)cc(C(=O)NCCc2csc(-c3ccc(C(F)(F)F)cc3)n2)c1	.	10µM	-	.	.	-
O=C(NCCc1ccccn1)C1CC12CCN(C(=O)c1c(F)cccc1Cl)CC2 (stereo not given)	-	.	.	.	.	.
Cc1ccccc1Nc1nc(-c2cccnc2)nc2ccccc12	-	?	-	-	-	-
